Reference: the supplement of paper PMC10646978
± gives the standard deviation.

Legend:
Conditions in all cases: modulator concentration 10 µM
[1] = test system: RAW-Dual (murine macrophage reporter line); experiment: NF-kB reporter (SEAP) activity fold change vs agonist alone; higher = enhanced NF-kB activity
Summary of the method: (§1)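 RAW-Dual murine macrophage reporter cells were plated at 50 000 per well in 384-well plates, pin-transferred compound to 10 μM final, and pre-incubated for 1 hour at 37 °C before a PRR agonist was added and the cells incubated overnight. NF-κB activity was read from supernatant SEAP with QUANTI-Blue at 620 nm absorbance, and IRF activity from Lucia luciferase with QUANTI-Luc by luminescence. Each signal was expressed as fold change by dividing by the mean agonist-only control on the same plate. Two replicate plates were averaged, with errors obtained by propagation.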

[2] = test system: RAW-Dual (murine macrophage reporter line); experiment: IRF reporter (Lucia luciferase) activity fold change vs agonist alone; higher = enhanced IRF activity
Summary of the method: as §1

[3] = test system: RAW-Dual (murine macrophage reporter line); experiment: viability score (confluency relative to resting cells, overnight) (fraction); higher = more viable, active = viable (0.7 or more)
Summary of the method: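 RAW-Dual macrophages in 384-well plates were exposed overnight to compound at 10 μM final. Confluency was imaged with IncuCyte, and two confluency masks were generated with IncuCyte software over all imaged wells. The viability score is confluency expressed relative to resting cells. Compounds were called viable if both masks exceeded 70% of resting cells.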

[4] = agonist: CpG ODN 1826 0.5 ug/mL

Structure (SMILES)	NF-kB reporter [1, 4]	NF-kB reporter ([1]; agonist: LPS 0.1 ug/mL)	NF-kB reporter ([1]; agonist: MPLA […])	IRF reporter ([2]; agonist: 3'3'-cGAMP 10 ug/mL)	IRF reporter ([2]; agonist: LPS 0.1 ug/mL)	IRF reporter ([2]; agonist: MPLA […])	viability score [3]
CN(C)CCN(Cc1ccccc1)Cc1cc(Cl)cc(Cl)c1O	0.799 ± 0.063	0.918 ± 0.081	0.996 ± 0.086	0.947 ± 0.058	1.29 ± 0.074	1.32 ± 0.12	1.01 (active)
CCOC(=O)C1=C(C)OC(N)=C(C#N)C1c1cc(C)c(OC)cc1C (configuration not stated)	0.925 ± 0.073	1.01 ± 0.11	0.898 ± 0.056	0.66 ± 0.11	0.987 ± 0.089	0.935 ± 0.17	1 (active)
Cc1c(-c2ccccc2)nc2ccccc2c1C(=O)Nc1ccc(F)cc1F	0.568 ± 0.25	0.889 ± 0.097	0.689 ± 0.11	0.918 ± 0.061	1.36 ± 0.1	1.12 ± 0.19	0.953 (active)
CNC(CC(=O)O)C(=O)O (configuration not stated)	0.986 ± 0.073	1.08 ± 0.073	0.978 ± 0.028	0.943 ± 0.054	0.942 ± 0.094	0.948 ± 0.078	1 (active)
CC(C)(C)C(=O)Oc1ccc(S(=O)(=O)Nc2ccccc2C(=O)NCC(=O)O)cc1	0.755 ± 0.05	1.07 ± 0.086	1.18 ± 0.063	1.1 ± 0.064	1.09 ± 0.26	1.38 ± 0.47	0.972 (active)
Cl.OC(CCCN1CCCCC1)(c1ccccc1)c1ccccc1	0.856 ± 0.037	0.895 ± 0.088	0.982 ± 0.061	1.63 ± 0.092	1.1 ± 0.3	1.08 ± 0.47	0.998 (active)
COc1ccccc1C=C(C#N)c1nc(-c2cc3cc(Br)ccc3oc2=O)cs1	0.951 ± 0.08	0.962 ± 0.075	0.943 ± 0.089	0.972 ± 0.069	1.31 ± 0.18	1.58 ± 0.27	1.02 (active)
CCOC(=O)C1=C(C)NC(C)=C(C(=O)OCC)C1c1ccc(N(C)C)cc1	1.14 ± 0.13	1.07 ± 0.071	1.24 ± 0.069	0.855 ± 0.16	1.04 ± 0.095	0.94 ± 0.24	0.996 (active)
CCOc1ccc(C=c2sc3nc4ccccc4n3c2=O)cc1Cl	1.07 ± 0.064	1.02 ± 0.095	0.979 ± 0.031	1.01 ± 0.036	1.06 ± 0.051	0.974 ± 0.094	0.998 (active)
O=C(COc1ccccc1)N1CCCC1Cn1nccn1 (configuration not stated)	0.962 ± 0.09	0.951 ± 0.077	0.923 ± 0.1	0.904 ± 0.049	1.17 ± 0.1	1.06 ± 0.25	0.975 (active)
COc1cc2ccc(=O)oc2cc1O	1.04 ± 0.31	0.862 ± 0.062	0.892 ± 0.057	0.909 ± 0.053	1.11 ± 0.17	0.946 ± 0.12	1 (active)
CC(Cc1ccccc1)NC(=O)C1COc2ccccc2O1 (configuration not stated)	0.662 ± 0.13	1.12 ± 0.09	1.13 ± 0.14	0.979 ± 0.048	0.965 ± 0.13	1.15 ± 0.12	0.919 (active)
O=C(COCc1ccccc1)NC1CCC(F)(F)CC1	0.891 ± 0.068	1.03 ± 0.14	0.777 ± 0.057	0.643 ± 0.036	1.1 ± 0.069	1.02 ± 0.36	1.01 (active)
Cc1ccc(-n2nc(C(C)(C)C)cc2NC(=O)Nc2ccc(OCCN3CCOCC3)c3ccccc23)cc1	0.68 ± 0.13	0.658 ± 0.052	0.784 ± 0.077	1.19 ± 0.058	0.741 ± 0.14	0.844 ± 0.1	1.02 (active)
COCCOCC1CCN(C(=O)c2cc(-c3cccc(OC)c3)n[nH]2)CC1	1.09 ± 0.076	0.967 ± 0.092	0.992 ± 0.051	0.957 ± 0.039	1.04 ± 0.059	0.985 ± 0.2	0.995 (active)
CCOc1cc(CC(=O)N[C@@H](CC(C)C)c2ccccc2N2CCCCC2)ccc1C(=O)O	1.24 ± 0.23	1.11 ± 0.23	0.956 ± 0.055	0.897 ± 0.039	1.22 ± 0.32	1.26 ± 0.18	0.683 (inactive)
COC(=O)C1=CN(CC2CCCO2)C=C(C(=O)OC)C1c1ccc2c(c1)OCO2 (configuration not stated)	1.03 ± 0.12	1.1 ± 0.093	1.02 ± 0.071	1.07 ± 0.036	1.46 ± 0.16	1.12 ± 0.089	1.01 (active)
CS(=O)(=O)c1ccc(C2=C(c3ccccc3)C(=O)OC2)cc1	0.962 ± 0.09	1.04 ± 0.071	0.975 ± 0.042	1.05 ± 0.058	0.97 ± 0.074	0.946 ± 0.084	0.997 (active)
COc1ccc(C2N3CC4(C)CN2CC(C)(C3)C4=O)cc1 (configuration not stated)	1.03 ± 0.17	0.973 ± 0.093	0.947 ± 0.082	1.03 ± 0.027	1.32 ± 0.2	1.27 ± 0.15	1 (active)
Cc1nc2ccc(Cl)cn2c(=O)c1NC(=O)c1c(F)cccc1Cl	0.78 ± 0.034	1.05 ± 0.11	0.96 ± 0.083	1.05 ± 0.049	1.09 ± 0.25	1.2 ± 0.41	0.965 (active)
O=c1oc2cc(O)ccc2s1	1.11 ± 0.088	1.02 ± 0.07	1.02 ± 0.026	0.911 ± 0.05	0.962 ± 0.067	0.827 ± 0.074	1 (active)
O=C1CCC(=O)N1C1CC2CCC(C1)N2C(=O)c1cnccn1 (configuration not stated)	0.892 ± 0.056	0.903 ± 0.081	1.06 ± 0.057	1.03 ± 0.053	1.22 ± 0.19	1.31 ± 0.41	0.954 (active)
C=CC(=O)Nc1cccc(Oc2nc(Nc3ccc(N4CCN(C)CC4)cc3)nc3ccsc23)c1	0.0541 ± 0.0029	0.0574 ± 0.0052	0.184 ± 0.036	0.0243 ± 0.0019	0.0856 ± 0.0056	0.0904 ± 0.035	0.0526 (inactive)
CCCCc1nc2cc(/C=C/C(=O)NO)ccc2n1CCN(CC)CC	1.6 ± 0.08	1.77 ± 0.14	2.71 ± 0.12	0.0513 ± 0.0098	0.266 ± 0.019	0.424 ± 0.05	0.0718 (inactive)
O=C(O)CSCC(=O)NC1CCSC1=O (configuration not stated)	0.824 ± 0.065	0.898 ± 0.11	1.04 ± 0.12	1.01 ± 0.06	1.36 ± 0.13	1.5 ± 0.15	1 (active)
CC(C)Nc1cc(-c2c[nH]c(C(=O)N[C@H](CO)c3cccc(Cl)c3)c2)c(Cl)cn1	0.208 ± 0.012	0.0734 ± 0.0045	0.158 ± 0.01	0.677 ± 0.022	1.46 ± 0.12	0.62 ± 0.093	0.742 (active)
